PubChem BioAssay (Tox21)
Results filed as inconclusive are left out. Active and inactive are the calls of the source. Unless noted, calls come from the whole dose curve; as a rule, active = well fitted curve in the direction sought with a large enough effect in the repeat runs; inconclusive = weak or mixed curves; inactive = no such curve, though single readings can be large; an effect the other way counts as inactive or inconclusive.

Key:
[1] = qHTS assay to identify small molecule antagonists of the thyroid receptor (TR) signaling pathway - cell viability counter screen (AID 743064); note: nearly all actives have a fitted effect of over 50% in size
Summary of the method: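 Plate GH3.TRE-Luc cells; incubate 4 h at 37 °C; add compound, then T3 to 1 nM final; incubate 23.5 h; add CellTiter-Fluor; incubate 30 min at 37 °C, 5% CO2; read fluorescence.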

[2] = qHTS assay to identify small molecule antagonists of the thyroid receptor (TR) signaling pathway (AID 743065); note: series mostly up to about 70 µM; nearly all actives have a fitted effect of over 55% in size
Summary of the method: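 GH3.TRE-Luc rat pituitary cells (two TREs driving luciferase) were dosed with compound, then stimulated with 1 nM T3 (final) for 23.5 h at 37 C. ONE-Glo luminescence was the read-out, with CellTiter-Fluor fluorescence as the cytotoxicity counter-screen.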

[3] = tested on: thyroid hormone receptor (rat, GH3 cells); assay: qHTS assay to identify small molecule agonists of the thyroid receptor (TR) signaling pathway (AID 743066; calls by dose curve)
[4] = molecular target: Estrogen receptor (Homo sapiens) (UniProt P03372); assay: qHTS assay to identify small molecule antagonists of the estrogen receptor alpha (ER-alpha) signaling pathway (AID 743069; active = well fitted curve in the direction sought with a large enough effect in the signal ratio in the repeat runs, not every such curve was filed as active; the % refers to the signal ratio)
Summary of the method: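 Beta-lactamase FRET fluorescence is read after 2 hr at room temperature with LiveBLAzer B/G substrate. Before that, ER-alpha-bla HEK293 cells sit 4 hr after plating, then receive compound plus 17beta-estradiol and incubate 18 hr at 37C.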

[5] = qHTS assay to identify small molecule antagonists of the estrogen receptor alpha (ER-alpha) signaling pathway - cell viability counter screen (AID 743074; calls by dose curve;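 note: HEK293 cells carrying ER-alpha-UAS-bla reporter stimulated with 17beta-estradiol; nearly all actives have a fitted effect of over 45% in size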)
[6] = molecular target: Estrogen receptor (Homo sapiens) (UniProt P03372); assay: qHTS assay to identify small molecule agonists of the estrogen receptor alpha (ER-alpha) signaling pathway (AID 743075; calls by dose curve;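 note: HEK293 GripTite cells with ER-alpha and UAS-driven beta-lactamase reporter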)
[7] = molecular target: Estrogen receptor (Homo sapiens) (UniProt P03372); assay: qHTS assay to identify small molecule agonists of the estrogen receptor alpha (ER-alpha) signaling pathway using the BG1 cell line (AID 743079); note: nearly all actives have a fitted effect of over 20% in size
[8] = qHTS assay to identify small molecule antagonists of the estrogen receptor alpha (ER-alpha) signaling pathway using the BG1 cell line (AID 743080; calls by dose curve;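 note: BG1 cells stimulated with 17beta-estradiol alongside compound; series mostly up to about 70 µM; nearly all actives have a fitted effect of over 25% in size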)
Summary of the method: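 Seeding, 24 h rest, compound transfer from DMSO, 17beta-estradiol addition, 21.5 h incubation, CellTiter-Fluor (30 min, 37 C), then ONE-Glo (30 min, room temperature): this sequence was run on BG1-Luc-4E2 reporter cells.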

[9] = qHTS assay to identify small molecule antagonists of the estrogen receptor alpha (ER-alpha) signaling pathway using the BG1 cell line - cell viability counter screen (AID 743081);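 note: compound given together with 17beta-estradiol as the ER stimulus; series mostly up to about 70 µM; nearly all actives have a fitted effect of over 45% in size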
Aromatase (Homo sapiens) = Aromatase (Homo sapiens) (UniProt P11511); assay: qHTS assay to identify aromatase inhibitors (AID 743083); note: series mostly up to about 70 µM; nearly all actives have a fitted effect of over 55% in size
[10] = qHTS assay to identify aromatase inhibitors - cell viability counter screen (AID 743084);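 note: cells stimulated with testosterone during compound exposure; nearly all actives have a fitted effect of over 55% in size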
[11] = molecular target: Aryl hydrocarbon receptor (Homo sapiens) (UniProt P35869); assay: qHTS assay to identify small molecule that activate the aryl hydrocarbon receptor (AhR) signaling pathway (AID 743085);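 note: HG2L7.5c1 human HepG2 liver cells with stably integrated DRE-driven firefly reporter; series mostly up to about 70 µM; nearly all actives have a fitted effect of over 15% in size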
Summary of the method: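 Steps: seed HepG2-AhR-luc cells; allow 5 h at 37C; pin-transfer test compound or vehicle; incubate 24 h at 37C; add viability dye (30 min, 37C) and read fluorescence; add luciferase substrate (30 min, RT) and read luminescence.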

[12] = qHTS assay to identify small molecule that activate the aryl hydrocarbon receptor (AhR) signaling pathway - cell viability counter screen (AID 743086);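 note: HepG2 liver cells carrying the AhR DRE luciferase reporter; series mostly up to about 70 µM; nearly all actives have a fitted effect of over 45% in size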
Summary of the method: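 HepG2-AhR-luc (HG2L7.5c1) cells, 4000/well, treated 24 h at 37 C with compound; viability measured as CellTiter-Fluor fluorescence after 30 min in the same wells as the luciferase read.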

[13] = molecular target: Peroxisome proliferator-activated receptor gamma (Homo sapiens) (UniProt P37231); assay: qHTS assay to identify small molecule agonists of the peroxisome proliferator-activated receptor gamma (PPARg) signaling pathway (AID 743094; active = well fitted activation curve with a large enough effect in the signal ratio in the repeat runs, not every such curve was filed as active; the % refers to the signal ratio)
Summary of the method: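 HEK293H PPARg-bla cells, 5 h settle at 37C/5% CO2; compound (DMSO) 17 h, 37C; B/G FRET substrate 1 h RT; fluorescence intensity read-out. qHTS format.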

[14] = molecular target: Peroxisome proliferator-activated receptor gamma (Homo sapiens) (UniProt P37231); assay: qHTS assay to identify small molecule antagonists of the peroxisome proliferator-activated receptor gamma (PPARg) signaling pathway (AID 743191; calls by dose curve; note: series mostly up to about 63 µM; nearly all actives have a fitted effect of over 30% in size)
Summary of the method: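 GeneBLAzer PPARg UAS-bla HEK293H cells, 5 h post-plating, exposed to compounds 17 h at 37C. LiveBLAzer B/G FRET substrate added for 1 h at room temperature; beta-lactamase reporter read by fluorescence intensity.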

[15] = qHTS assay to identify small molecule antagonists of the peroxisome proliferator-activated receptor gamma (PPARg) signaling pathway - cell viability counter screen (AID 743194); note: nearly all actives have a fitted effect of over 55% in size
Summary of the method: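 Cytotoxicity counter screen in PPARg-bla HEK293H cells, same wells as reporter assay. Compounds plus 50 nM rosiglitazone (final) for 17 h at 37 C, then viability read by CellTiter-Glo luminescence.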

[16] = qHTS assay for small molecule agonists of the antioxidant response element (ARE) signaling pathway (AID 743202; active = well fitted activation curve with a large enough effect in the signal ratio in the repeat runs, not every such curve was filed as active; the % refers to the signal ratio)
Summary of the method: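 HepG2 ARE-bla reporter line, 2,000 cells/well; 5 h preincubation 37 C/5% CO2; compound (DMSO) 16 h 37 C; B/G FRET substrate 2 h RT; fluorescence intensity.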

[17] = qHTS assay for small molecule agonists of the antioxidant response element (ARE) signaling pathway - cell viability counter screen (AID 743203; calls by dose curve; note: nearly all actives have a fitted effect of over 55% in size)
Summary of the method: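 Luminescence read-out (CellTiter-Glo, 30 min at room temperature) measured cell viability in the same wells as the ARE beta-lactamase reporter. HepG2 ARE-bla cells were treated with compounds for 16 hrs at 37C/5% CO2.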

[18] = qHTS assay for small molecule activators of the heat shock response signaling pathway - cell viability counter screen (AID 743209); note: nearly all actives have a fitted effect of over 50% in size
Summary of the method: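 HSE-bla HeLa; 1500 cells/well; overnight 37 C, 5% CO2; compound 5 h 37 C; LiveBLAzer B/G substrate 2.5 h RT; CellTiter-Glo 30 min RT; luminescence.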

[19] = qHTS assay for small molecule activators of the heat shock response signaling pathway (AID 743210; active = well fitted activation curve with a large enough effect in the signal ratio in the repeat runs, with a control signal flat, not every such curve was filed as active; the % refers to the signal ratio;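 note: HeLa cells with beta-lactamase reporter driven by heat shock elements; series mostly up to about 63 µM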)
Summary of the method: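 Beta-lactamase reporter read-out: FRET substrate fluorescence after 2.5 h at RT, following 5 h compound treatment at 37 C of HeLa cells carrying HSE-driven bla reporter; quantitative HTS format.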

Measured: Potency

Chain of Estrogen receptor (Homo sapiens) (P03372 whole entry, looked up): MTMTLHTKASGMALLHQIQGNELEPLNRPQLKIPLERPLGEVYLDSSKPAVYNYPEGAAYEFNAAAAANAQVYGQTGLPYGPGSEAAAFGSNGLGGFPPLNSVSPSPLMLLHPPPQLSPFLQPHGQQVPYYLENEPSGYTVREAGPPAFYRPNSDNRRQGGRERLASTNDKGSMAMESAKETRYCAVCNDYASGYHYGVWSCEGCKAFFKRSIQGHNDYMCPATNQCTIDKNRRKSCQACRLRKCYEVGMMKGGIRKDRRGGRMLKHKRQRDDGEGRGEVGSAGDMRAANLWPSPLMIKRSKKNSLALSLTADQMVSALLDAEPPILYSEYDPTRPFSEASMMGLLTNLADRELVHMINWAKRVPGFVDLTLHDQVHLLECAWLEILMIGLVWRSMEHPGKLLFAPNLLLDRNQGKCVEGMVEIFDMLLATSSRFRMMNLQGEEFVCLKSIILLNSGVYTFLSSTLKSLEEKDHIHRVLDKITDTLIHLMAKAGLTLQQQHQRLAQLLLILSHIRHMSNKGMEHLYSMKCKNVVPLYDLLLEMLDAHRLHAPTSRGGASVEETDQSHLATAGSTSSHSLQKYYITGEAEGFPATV
Chain of Aryl hydrocarbon receptor (Homo sapiens) (P35869 whole entry, looked up): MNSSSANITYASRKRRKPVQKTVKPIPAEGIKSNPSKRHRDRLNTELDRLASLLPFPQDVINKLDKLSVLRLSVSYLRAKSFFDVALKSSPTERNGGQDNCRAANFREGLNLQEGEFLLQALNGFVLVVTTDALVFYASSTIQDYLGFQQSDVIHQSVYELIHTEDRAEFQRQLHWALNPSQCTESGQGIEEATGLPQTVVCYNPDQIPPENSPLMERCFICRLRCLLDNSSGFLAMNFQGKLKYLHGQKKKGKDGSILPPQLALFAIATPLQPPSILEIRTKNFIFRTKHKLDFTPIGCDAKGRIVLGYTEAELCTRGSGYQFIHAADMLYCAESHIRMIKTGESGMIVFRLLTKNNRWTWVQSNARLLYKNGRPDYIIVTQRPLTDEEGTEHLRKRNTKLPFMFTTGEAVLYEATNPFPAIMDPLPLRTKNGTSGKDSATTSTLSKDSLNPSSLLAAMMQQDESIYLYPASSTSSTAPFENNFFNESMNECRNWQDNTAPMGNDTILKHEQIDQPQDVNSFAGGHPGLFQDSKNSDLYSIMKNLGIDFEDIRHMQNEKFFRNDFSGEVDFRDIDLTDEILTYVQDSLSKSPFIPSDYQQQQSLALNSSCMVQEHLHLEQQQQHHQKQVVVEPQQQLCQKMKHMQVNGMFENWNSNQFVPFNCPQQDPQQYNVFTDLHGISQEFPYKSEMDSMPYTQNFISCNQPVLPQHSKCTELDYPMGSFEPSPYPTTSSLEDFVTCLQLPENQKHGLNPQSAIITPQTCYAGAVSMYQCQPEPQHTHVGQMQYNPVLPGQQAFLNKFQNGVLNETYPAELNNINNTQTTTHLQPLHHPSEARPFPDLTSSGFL
Chain of Peroxisome proliferator-activated receptor gamma (Homo sapiens) (P37231 whole entry, looked up): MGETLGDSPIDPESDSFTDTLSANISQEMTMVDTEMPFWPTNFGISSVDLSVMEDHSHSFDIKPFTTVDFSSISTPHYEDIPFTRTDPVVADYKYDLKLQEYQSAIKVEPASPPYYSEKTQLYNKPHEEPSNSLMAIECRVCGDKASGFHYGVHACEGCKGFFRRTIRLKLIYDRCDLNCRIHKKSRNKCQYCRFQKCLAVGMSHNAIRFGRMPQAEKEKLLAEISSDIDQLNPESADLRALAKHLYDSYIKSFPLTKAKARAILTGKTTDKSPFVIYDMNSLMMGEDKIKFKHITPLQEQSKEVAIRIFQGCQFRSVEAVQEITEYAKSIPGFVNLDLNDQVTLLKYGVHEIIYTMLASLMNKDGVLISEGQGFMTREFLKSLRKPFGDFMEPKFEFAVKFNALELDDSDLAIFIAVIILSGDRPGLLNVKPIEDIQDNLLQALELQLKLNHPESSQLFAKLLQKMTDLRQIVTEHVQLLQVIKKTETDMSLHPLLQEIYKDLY
Chain of Aromatase (Homo sapiens) (P11511 whole entry, looked up): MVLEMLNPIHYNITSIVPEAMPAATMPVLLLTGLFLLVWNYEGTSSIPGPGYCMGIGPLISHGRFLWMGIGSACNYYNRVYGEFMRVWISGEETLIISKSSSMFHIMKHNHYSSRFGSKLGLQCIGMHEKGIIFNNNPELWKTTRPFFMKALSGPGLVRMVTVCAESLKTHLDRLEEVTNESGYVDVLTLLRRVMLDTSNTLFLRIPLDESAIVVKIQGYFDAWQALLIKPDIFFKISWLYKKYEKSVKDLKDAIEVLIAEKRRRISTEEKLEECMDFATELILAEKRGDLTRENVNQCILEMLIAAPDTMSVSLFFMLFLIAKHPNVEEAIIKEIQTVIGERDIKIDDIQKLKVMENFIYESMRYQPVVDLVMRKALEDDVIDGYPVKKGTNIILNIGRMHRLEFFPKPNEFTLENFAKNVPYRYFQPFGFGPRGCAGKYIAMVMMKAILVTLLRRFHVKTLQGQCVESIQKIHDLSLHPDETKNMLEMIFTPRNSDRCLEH

C=C(C)c1cccc(C(C)(C)N=C=O)c1
inactive: all assays above

CC(C)(C)NC[C@H](O)COc1cccc2c1CCCC2=O
inactive: all assays above

CCCC(CC)c1ccccc1 (configuration not stated)
inactive: all assays above

CC(C)Nc1ccccc1
not listed: [19]
inactive: all other assays above

CCCCOC(=O)[C@H](C)O
not listed: [16]
inactive: all other assays above

CCOCCOCC
not listed: [14]
inactive: all other assays above

Cc1c(Cl)cccc1Cl
not listed: [14] | [19]
inactive: all other assays above

CC(=O)CCc1ccc(OC(C)=O)cc1
not listed: [17]
inactive: all other assays above

CC1(C)Oc2ccc(C#N)cc2[C@@H](N2CCCC2=O)[C@@H]1O
inactive: all assays above

COC(=O)c1cc(Cl)cc(Cl)c1
not listed: [15] | [19]
inactive: all other assays above

NCCOCCN
not listed: [19]
inactive: all other assays above

CC(C)Cn1cnc2c1c(=O)n(C)c(=O)n2C
inactive: all assays above

Cc1ncc([N+](=O)[O-])n1CC(C)O (configuration not stated)
not listed: [14]
inactive: all other assays above

O=C(O)CCCCCC(=O)O
not listed: [15] | [16]
inactive: all other assays above

CC1CC(=O)CC(C)(C)C1 (configuration not stated)
not listed: [14]
inactive: all other assays above
